Source: PubChem
NALP1 yeast inh: NALP1 inhibition; S. cerevisiae NALP1/ASC/caspase-1 growth, X-gal OD620, 72 h; inhibition, % at 10 µM; hit rate 0.61% among 280,000; AID 2071; in the data active = inhibition mostly above about 24%, no sharp cut-off; inactive = mostly below about 32%
HSF1 inh: HSF1 inhibition | NIH3T3-HGL HSE-luciferase, MG132-induced, luminescence 8 h; stronger effect = lower value | activity change, negative = inhibition, % at 7.5 µM (by protocol) | hit rate 0.77% among 300,000;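 active = more than half of replicate wells show activity change below -50%, luminescence cut by over half; inconclusive = some wells, but at most half, below -50%; inactive = no replicate well below -50%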;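 note: luciferase reports HSF-1 transcriptional activity via heat shock element; 0% = median of DMSO wells and -100% = zero luminescence signal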
HSF1 activator: increases HSF-1 driven luciferase reporter signal. NIH3T3-HGL HSF-1 luciferase reporter, MG132, 8 h; 100% = twice DMSO control signal. activation, % at 9 µM. hit rate 1.7% among 300,000;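 active = mean replicate activation of at least 50% with a set share of replicates each reaching 50%; inconclusive = only one of those two conditions met; inactive = mean below 50% and too few replicates reaching it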;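 note: 0% = median of the neutral control wells and 100% = twice that signal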
pCIP destab: p/CIP protein destabilization; Q05BA5; F442A p/CIP-EGFP cells, EGFP fluorescence, 16 h; decrease of EGFP signal, % at 10 µM; hit rate 0.01% among 290,000;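 active = EGFP signal decrease of at least 30% at 10 µM or well 3 SD below plate mean, unless failing retest; inactive = the rest, including hits failing retest or dose response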
Target sequence (Q05BA5 1-1403): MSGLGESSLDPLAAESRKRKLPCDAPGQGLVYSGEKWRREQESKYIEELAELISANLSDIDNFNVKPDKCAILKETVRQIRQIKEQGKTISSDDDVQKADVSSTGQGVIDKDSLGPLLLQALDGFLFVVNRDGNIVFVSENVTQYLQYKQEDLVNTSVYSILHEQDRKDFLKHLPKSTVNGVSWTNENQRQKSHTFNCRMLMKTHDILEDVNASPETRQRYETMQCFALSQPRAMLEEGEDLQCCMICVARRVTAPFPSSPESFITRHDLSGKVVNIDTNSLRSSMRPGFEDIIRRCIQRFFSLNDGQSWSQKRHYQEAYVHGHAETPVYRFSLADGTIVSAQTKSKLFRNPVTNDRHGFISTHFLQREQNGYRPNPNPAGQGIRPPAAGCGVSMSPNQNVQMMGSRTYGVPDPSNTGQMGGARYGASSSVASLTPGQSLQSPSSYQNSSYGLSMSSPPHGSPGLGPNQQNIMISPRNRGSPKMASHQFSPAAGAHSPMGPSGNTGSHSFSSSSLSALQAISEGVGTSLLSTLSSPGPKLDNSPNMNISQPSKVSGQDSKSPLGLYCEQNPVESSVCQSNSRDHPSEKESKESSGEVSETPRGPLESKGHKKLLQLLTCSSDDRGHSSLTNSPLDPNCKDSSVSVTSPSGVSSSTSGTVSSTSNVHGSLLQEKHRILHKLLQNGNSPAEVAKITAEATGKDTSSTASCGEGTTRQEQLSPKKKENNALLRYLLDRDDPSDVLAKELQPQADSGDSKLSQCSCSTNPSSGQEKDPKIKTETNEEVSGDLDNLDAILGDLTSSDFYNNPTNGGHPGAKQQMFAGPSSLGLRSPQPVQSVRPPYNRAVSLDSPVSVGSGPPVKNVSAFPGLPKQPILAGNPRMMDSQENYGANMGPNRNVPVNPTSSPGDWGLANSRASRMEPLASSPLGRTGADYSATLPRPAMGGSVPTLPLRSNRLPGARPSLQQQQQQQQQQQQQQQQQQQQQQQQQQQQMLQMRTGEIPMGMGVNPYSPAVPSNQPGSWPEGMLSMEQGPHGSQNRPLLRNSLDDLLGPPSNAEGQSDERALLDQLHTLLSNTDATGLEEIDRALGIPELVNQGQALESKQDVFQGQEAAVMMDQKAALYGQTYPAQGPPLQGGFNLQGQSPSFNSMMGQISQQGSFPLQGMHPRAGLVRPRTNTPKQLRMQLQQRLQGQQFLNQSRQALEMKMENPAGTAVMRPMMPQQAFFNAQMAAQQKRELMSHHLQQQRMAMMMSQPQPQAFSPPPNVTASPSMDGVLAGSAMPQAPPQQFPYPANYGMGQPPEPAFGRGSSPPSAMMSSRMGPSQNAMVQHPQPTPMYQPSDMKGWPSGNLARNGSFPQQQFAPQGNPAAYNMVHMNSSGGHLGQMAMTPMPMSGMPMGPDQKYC
HSP90 inh: blocks HSP90-mediated luciferase refolding in reticulocyte lysate | Rabbit reticulocyte lysate, luciferase refolding luminescence, 3 h | inhibition, % at 5.6 µM | hit rate 0.91% among 290,000;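 active = inhibition above the screen-wide mean plus 3 SD, computed separately per campaign, cut at about 16% in these data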;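 note: 0% = DMSO wells and 100% = 60 µM geldanamycin wells; inhibitors lower the luminescence because luciferase stays unfolded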
Hsp70 act: switches on Hsp70 transcription; activation, % at 10 µM; hit rate 0.04% among 200,000; HeLa Hsp70 promoter luciferase reporter, luminescence; scaled: vehicle 0, proteasome-inhibitor control 100%;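 active = activation above the mean across all tested compounds plus 3 SD, cutoff set per campaign, cut at about 5.5% in these data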;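 note: 100% = MG132 at 30 µM as the positive control and 0% = DMSO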
Starred values were filed as active, the others as inactive; ? = inconclusive; · = no result shown. In the library only some 3.8% were active in any assay of this set; here they are far more common.

SMILES | NALP1 yeast inh | HSF1 inh | HSF1 activator | pCIP destab | HSP90 inh | Hsp70 act
O=C(c1cc(-c2ccc(F)cc2)on1)N1CCCC1 | -14 | 29 | 62* | -9 | 7 | 0
COc1ccc(NC(=O)CCc2nnc3ccc(NCc4ccco4)nn23)cc1 | -2 | -4 | 1 | 5 | -1 | ·
CCn1c(CC(=O)Nc2ccccc2)nnc1SCC(=O)Nc1nncs1 | 12 | 0 | 4 | -1 | -3 | ·
CCc1c(-c2ccccc2)nc2sc3c(c2c1N)CCCC3 | 6 | 27 | 40 | 3 | -3 | ·
CCN(CC)S(=O)(=O)c1cc(NC(=O)Cc2ccsc2)ccc1C | 6 | 2 | 8 | 0 | -5 | ·
CN1CCN(CCOCCOc2ccc(Br)cc2Cl)CC1 | 26 | -2 | -4 | -4 | 1 | ·
Nc1nnnn1CC(=O)N/N=C/c1ccccn1 | 11 | 48 | 98* | -4 | -3 | ·
COc1ccc(Cl)cc1NC(=O)c1[nH]c(C)c(C(C)=O)c1C | 8 | -10 | -15 | -6 | -7 | ·
CCOC(=O)c1sc(NC(=O)c2cccc(S(=O)(=O)N(CC)CC)c2)cc1C | -6 | 6 | -5 | 0 | 1 | 0
CC1CCCCC1NC(=O)C1CCN(S(=O)(=O)c2ccc3c(c2)CCC(=O)N3)CC1 (stereo not drawn) | 32* | -3 | 14 | 18 | 6 | 0
COc1ccc(-n2cccc2/C=C2/NC(=O)N(c3cccc(Cl)c3)C2=O)cc1 | 39 | -63* | -66 | -9 | 5 | 0
CCc1ccccc1NC(=S)N1CCNC(=O)C1CC(=O)OC (stereo not drawn) | 15 | -2 | 4 | -9 | -2 | 0
CC(=O)N/C(=N\c1nc(C)cc(C)n1)Nc1ccc2ccccc2c1 | -10 | -51* | -56 | -8 | 13 | ·
CCCC(=O)OCCNc1cc(Sc2nccn2C)c2nonc2c1[N+](=O)[O-] | 24 | 234 | 290* | -18 | 2 | 0
COc1nc(-c2ccccc2)c2cc(Br)ccc2n1 | · | -68* | -75 | · | · | ·
C/C=C1\COC(C(=O)NCc2ccccc2)(C(F)(F)F)C=C1C=C1CCCCC1 (stereo not drawn) | · | 53 | 71* | · | · | ·
COc1cccc2c1C(=O)c1c(O)c3c(c(O)c1C2=O)C[C@@](O)(C(=O)CO)C[C@@H]3O[C@H]1C[C@H](N)[C@@H](O)[C@H](C)O1 | · | -75* | -72 | · | · | ·
Cc1ccccc1C(C(=O)NC1CCCC1)N(C(=O)CNC(=O)c1ccco1)c1cccnc1 (stereo not drawn) | 0 | -1 | -9 | 7 | 3 | -1
CC1=C(C(=O)OC2CCCC(C)C2)C(c2ccccc2)NC(=O)N1 (stereo not drawn) | 18 | 1 | 10 | -23 | 1 | ·
Cc1ccc(NC(=O)CSCc2cc(=O)n3cc(C)sc3n2)c(C)c1 | 22 | -59* | -69 | 7 | -1 | ·
CCC1(CC)C(=O)N(C)C(=O)NC1=Nc1ccc(OC)cc1 | 41* | -1 | 2 | 2 | 3 | 0
CCCSc1nnc2n(-c3ccccc3OC)c(=O)c3c4c(sc3n12)CCC4 | · | 21 | 59* | -2 | 4 | 0
CCn1c(=O)n(CC)c2cc(N3CCCC3)c(NC(=O)c3ccc(OC)c(Br)c3)cc21 | 19 | -71* | -78 | 21 | -4 | ·
O=C(COC(=O)c1c2c(nc3ccccc13)CCCCC2)c1ccc(Cl)s1 | 31 | 9 | 19 | -7 | 0 | 0
Cc1cc(NS(=O)(=O)c2ccccc2)c(C)c(Cl)c1O | 19 | -15 | -35 | -2 | · | ·
NC1CCN(c2c(F)cc3c(=O)c(C(=O)O)cn(C4CC4)c3c2Cl)C1 (stereo not drawn) | 10 | -2 | -1 | -3 | 3 | ·
NNC(=O)c1csc(COc2cc(Cl)cc(Cl)c2)n1 | · | 3 | -3 | -21 | 4 | ·
CN(C)c1ccc(C(CNC(=O)c2ccc(-c3ccccc3)cc2)N2CCOCC2)cc1 (stereo not drawn) | · | -9 | -4 | · | · | ·
COc1ccc(OC)c(NC(=O)CCOc2cccc(C)c2)c1 | 16 | 1 | -20 | -8 | 1 | ·
CN(C)c1nc(NC(C)(C)C)nc(SCC(=O)Nc2ccccc2)n1 | -2 | 22 | 66* | -10 | -2 | 0
